Reference: the supplement of paper PMC6555819

Assays:
Experiment in all cases: PBM binding z-score (relative to random genomic background probes); higher = stronger binding; sequences stand for … in GC…GCGATTGACAGCGTAGAATGAAGG
[1] = system: PPARg:RXRa DBDmut IVT, anti-RXR (DBD mutation: RXRa K156A/R161A, NR concentration 270 nM, RXRa partner concentration 90 nM)
Summary of the method: (§1)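 Each nuclear receptor dimer, without ligand, was incubated for 1 h on custom Agilent 4×180K protein-binding microarrays. Binding was detected with antibodies against each partner (one per run), and scanned fluorescence was regression-normalized. The binding z-scores are referenced to random human genomic background probes.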

[2] = system: PPARg:RXRa IVT, anti-PPARg (NR concentration 270 nM, RXRa partner concentration 90 nM)
Summary of the method: as §1

[3] = system: PPARg DBDmut:RXRa IVT, anti-PPARg (DBD mutation: PPARg1 K132A/R137A, NR concentration 270 nM, RXRa partner concentration 90 nM)
Summary of the method: as §1

[4] = system: PPARg DBDmut IVT, anti-PPARg (DBD mutation: PPARg1 K132A/R137A, NR concentration 270 nM)
Summary of the method: as §1

[5] = system: PPARg homodimer (NR concentration 180 nM)
Summary of the method: as §1

[6] = system: PXR:RXRa (NR concentration 270 nM, RXRa partner concentration 90 nM)
Summary of the method: as §1

[7] = system: PXR homodimer (NR concentration 270 nM)
Summary of the method: as §1

[8] = system: RARa:RXR (NR concentration 270 nM, RXRa partner concentration 90 nM)
Summary of the method: as §1

[9] = system: RARa homodimer (NR concentration 270 nM)
Summary of the method: as §1

[10] = system: RARb:RXRa (NR concentration 270 nM, RXRa partner concentration 90 nM)
Summary of the method: as §1

[11] = system: RARb homodimer (NR concentration 270 nM)
Summary of the method: as §1

[12] = system: RARg:RXRa (NR concentration 270 nM, RXRa partner concentration 90 nM)
Summary of the method: as §1

[13] = system: RARg homodimer (NR concentration 270 nM)
Summary of the method: as §1

[14] = system: RXRa DBDmut IVT, anti-RXR (DBD mutation: RXRa K156A/R161A, NR concentration 90 nM)
Summary of the method: as §1

[15] = system: RXRa homodimer (NR concentration 180 nM)
Summary of the method: as §1

[16] = system: THRa:RXRa (NR concentration 90 nM, RXRa partner concentration 90 nM)
Summary of the method: as §1

[17] = system: THRa homodimer (NR concentration 90 nM)
Summary of the method: as §1

[18] = system: VDR homodimer (NR concentration 270 nM)
Summary of the method: as §1

Row | Sequence | PBM binding z-score [1] | PBM binding z-score [2] | PBM binding z-score [3] | PBM binding z-score [4] | PBM binding z-score [5] | PBM binding z-score [6] | PBM binding z-score [7] | PBM binding z-score [8] | PBM binding z-score [9] | PBM binding z-score [10] | PBM binding z-score [11] | PBM binding z-score [12] | PBM binding z-score [13] | PBM binding z-score [14] | PBM binding z-score [15] | PBM binding z-score [16] | PBM binding z-score [17] | PBM binding z-score [18]
1 | TGAATGAGGTTATAAGATCAGGGGACGTTGCAAA | 1.5 | 1.82 | 0.706 | 0.291 | 0.361 | 0.901 | 0.3 | 1.58 | 0.169 | 1.43 | 0.854 | 1.51 | 0.975 | 1.3 | 2.02 | 2.1 | 0.619 | 1.21
2 | TCTAGTTGGTCACGGAGGTCTCACACGACGGGTA | 2.19 | 2.67 | 0.65 | 1.23 | 1.03 | 0.478 | -0.307 | 0.619 | -0.249 | 1.91 | 1.65 | 1.31 | 1.72 | 0.721 | 1.01 | 0.636 | 0.268 | 0.33
3 | TCATACAGGTAATACAGGTGAAAGTCGGCATCTA | 3.1 | 2.32 | 1.11 | 1.28 | 1.24 | 0.855 | 0.48 | 1.23 | 1.28 | 0.835 | 0.84 | 0.731 | 0.586 | 1.65 | 1.23 | 1.18 | 0.583 | 0.391
4 | ATCTCTAGGTAAAAGTCCAGTGAATCCCGAGGAT | 2.07 | 1.54 | 0.922 | 0.924 | 0.148 | -0.1 | 0.357 | -0.148 | 0.615 | 0.582 | -0.174 | 0.275 | 0.393 | -0.403 | -0.00664 | 0.296 | 0.175 | 0.187
5 | ATCTCAAGGTAAAAGTTCAGTGAATCCCGAGGAT | -0.133 | 1.48 | 0.958 | 1.4 | 0.853 | 2.03 | 1.43 | 2.15 | 0.0495 | 2.62 | 2.4 | 2.29 | 1.96 | 0.614 | 2.21 | 1.94 | 0.529 | 1.28
6 | TCTGCTAGGTCAGTTGGTCAGCTGACGAGCTGCC | 2.95 | 3.18 | 1.59 | 1.47 | 0.336 | 0.0252 | -1.5 | 0.0768 | -1.43 | 3.42 | 2.33 | 2.98 | 4.14 | 0.382 | 0.854 | 1.31 | -0.308 | -1.1
7 | ATACCAAGGAGATCGTGAGGTCGTTGATACTAAC | -0.488 | -0.258 | -0.211 | 0.112 | 0.128 | 1.65 | 1.21 | 0.973 | -0.464 | 0.331 | 0.696 | 0.264 | 0.458 | 0.394 | 0.833 | 2.37 | 1.63 | 3.26
8 | GCTTGTAGATCAAGGTTATGAAAGACTAAGCTAA | 1.21 | 0.962 | 0.000562 | 0.0061 | 0.45 | 0.681 | -0.0933 | 0.915 | -0.0399 | 0.632 | 0.411 | 0.306 | 0.25 | -0.2 | 0.623 | 1.36 | -0.196 | -0.036
9 | AGGATGAGGTTATACGTAGATCAGGGAAGAAAGT | 0.241 | 0.698 | 1.41 | 0.577 | 1.34 | 1.6 | 1.47 | 1.71 | 1.01 | 1.77 | 1.66 | 1.85 | 1.16 | 1.66 | 2.27 | 2.39 | 1.27 | 1.08
10 | TGAATGATGTTATAAGATCAGGGAACGTTGCAAA | -1.12 | -0.0889 | 0.204 | 0.597 | -0.0286 | -0.22 | -0.193 | 0.123 | 0.481 | -0.32 | -0.648 | 0.116 | 0.244 | -1.01 | 0.153 | -0.185 | -0.281 | -0.22
11 | CCTTACGGGTCACGAGGTTAAAGCACGACGAGCG | 3.53 | 5.39 | 0.774 | 0.583 | 4.94 | 4.93 | 0.408 | 6.28 | 1.03 | 4.76 | 3.99 | 6.28 | 5.56 | 2.06 | 6.97 | 3.82 | 0.843 | 2.06
12 | CCGTCTGGGGCAAAGGTTACCATACTCAGTACGA | 3.2 | 5.43 | -0.238 | -0.231 | 1.64 | 2.45 | -0.428 | 4.24 | -0.0466 | 2.5 | 2.21 | 3.55 | 1.87 | 0.589 | 3.51 | 1.74 | -0.0764 | -0.106
13 | ATATGTAGGTTAGCGGGTCATTCAGTTTGCGCAT | 7.62 | 7.02 | 2.14 | 1.79 | 2.58 | 3.07 | 5.07 | 2.89 | 1.16 | 2.31 | 2.65 | 2.83 | 2.37 | 1.42 | 2.77 | 2.06 | 1.08 | 2.76
14 | CGTCCAAGGTCGATGCTAGGTCAGTGAAAGCATT | 0.324 | 0.816 | -0.113 | -0.767 | 1.54 | 2.04 | 0.704 | 2.49 | -0.458 | 2.92 | 3.05 | 4.58 | 2.78 | 1.32 | 1.41 | 3.28 | 1.45 | 1.09
